# ± gives the standard deviation of the averaged measurements. Over roughly 33,000 sequences, “E-score (rank enrichment, -0.5 to 0.5)” has its median near -0.0068; the highest 2% begin near 0.24. The entries come from a sample that favours the highest values as a whole.
# System: muMax20 (Max(13-93) K31hArg/K57hArg, M65Nle)
# Assay: PBM 8-mer E-score (E-score (rank enrichment, -0.5 to 0.5)); higher = stronger preferential binding
# Method: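 Protein binding microarray (universal PBM chip covering all 10-mers in fixed probe flanks) with chemically synthesized human Max(13-93) bHLH-LZ analogs (not full-length Max) bearing noncanonical residues (hArg, Tha, Aib, Nle at 65) and aromatic Cys staples. Read-out per 8-mer (and its reverse complement): E-score (rank-based enrichment, -0.5 to 0.5) and Z-score of median probe intensity.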
row,Sequence,PBM 8-mer E-score
1,AAAAATAT,0.229 ± 0.035
2,GCACGTAC,-0.051 ± 0.064
3,AATAACAC,0.122 ± 0.0046
4,AATGCGTA,0.0783 ± 0.035
5,AACGGCCG,-0.0126 ± 0.14
6,AGCTCCTA,-0.251 ± 0.015
7,GAATAACA,0.175 ± 0.11
8,GCCTACGC,-0.109 ± 0.09
9,ATGTGTGG,0.104 ± 0.095
10,ATTGTAAA,0.244 ± 0.021
11,AATGTGGG,0.142 ± 0.14
12,ACATTTAG,0.136 ± 0.066
13,ATTATGTA,0.247 ± 0.0099
14,AACACGTG,0.481 ± 0.017
15,GGCATGCA,0.106 ± 0.091
16,GCATATGC,0.24 ± 0.032
17,AGGCGACA,-0.105 ± 0.11
18,GACCACAC,0.0455 ± 0.029
19,GGATATTA,0.125 ± 0.09
20,TAAAACTA,0.239 ± 0.11
21,GTTAATAA,0.227 ± 0.066
22,CTTAACAC,0.149 ± 0.092
23,GAAGAACA,0.127 ± 0.031

row,Sequence,PBM 8-mer E-score
1,ATGTCTAC,-0.0533 ± 0.013
2,CGAATATA,0.237 ± 0.065
3,AGTTAGTA,0.27 ± 0.033
4,ACAACGAC,0.0368 ± 0.017
5,AACAAGAT,0.22 ± 0.029
6,AGAGCATA,0.0465 ± 0.086
7,CGCGCCAG,-0.222 ± 0.12
8,TGATTTAA,0.177 ± 0.05
9,CTATAACC,0.0519 ± 0.0013
10,ATGTCACG,0.297 ± 0.063
11,AGAGTAAG,0.117 ± 0.059
12,AATATGGT,0.095 ± 0.017
13,CCTTGCGC,-0.034 ± 0.012
14,GCTAATCA,-0.0154 ± 0.012
15,AACAACAT,0.168 ± 0.037
16,ACAATATA,0.211 ± 0.037
17,CTTTCCTA,-0.0321 ± 0.019
18,AAGAACTC,-0.0481 ± 0.11
19,ACCATATA,0.278 ± 0.042
20,GTCTTAGA,-0.0878 ± 0.12
21,AGTGTGCG,-0.149 ± 0.0092
22,GATTAATC,-0.0526 ± 0.063
23,GTAGTAGA,0.0328 ± 0.058

row,Sequence,PBM 8-mer E-score
1,AATCACAT,0.242 ± 0.066
2,CCAGAAAC,-0.112 ± 0.092
3,CAAGGTAC,0.0659 ± 0.12
4,ACCCCCTG,-0.181 ± 0.16
5,CGTCTCGC,-0.117 ± 0.017
6,ACGGCCGG,-0.2416 ± 0.0019
7,AGCACATA,0.0478 ± 0.12
8,GTTTTGTA,0.254 ± 0.012
9,CAAACAAA,0.185 ± 0.03
10,AAAACGGC,0.3 ± 0.099
11,TACCCCAA,0.157 ± 0.005
12,CTACTTTA,0.0793 ± 0.013
13,ATCGGACG,-0.0422 ± 0.092
14,ATTACAGG,0.236 ± 0.066
15,AAAATGGG,-0.088 ± 0.024
16,CCTTTACG,0.24 ± 0.01
17,ACACTCGG,-0.0657 ± 0.025
18,CCAGCTCG,-0.23 ± 0.058
19,AAACACGA,0.194 ± 0.04
20,ACGTGAAA,0.249 ± 0.083
21,CATTTTAC,0.188 ± 0.026
22,CTGTAGAA,0.031 ± 0.018
23,AAATGGTA,0.238 ± 0.096

row,Sequence,PBM 8-mer E-score
1,ACCACCCC,-0.0712 ± 0.063
2,AACATTGA,0.0179 ± 0.032
3,AACGTGGA,0.162 ± 0.015
4,AGTATACT,0.258 ± 0.04
5,AACGTGAT,0.272 ± 0.01
6,TAAGCATA,0.11 ± 0.096
7,ATAACACC,0.134 ± 0.014
8,ATATTAAC,0.196 ± 0.0065
9,ATAATTAC,0.22 ± 0.074
10,TATAAAGA,0.252 ± 0.053
11,CACGCGTA,0.248 ± 0.051
12,AAAATGGA,0.298 ± 0.036
13,AGCGTTGC,-0.0889 ± 0.092
14,GATGCGTA,0.0917 ± 0.02
15,ACTAATAC,0.158 ± 0.089
16,GTTTCAAA,0.162 ± 0.01
17,CAGATATA,0.0469 ± 0.045
18,CTAATATC,0.214 ± 0.06
19,CCGTGCCG,-0.206 ± 0.017
20,TGCTGGAA,-0.0216 ± 0.063

# From the supplement of paper PMC12636033
